From PubChem
mcGAS lum: cyclic GMP-AMP synthase inhibitors, mouse, primary biochemical chemiluminescence; recombinant cGAS, Kinase-Glo ATP depletion luminescence; inhibition, % at 12.5 µM; hit rate 0.15% among 160,000;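 further: 0% = negative control wells and 100% = reference inhibitor with no enzyme activity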
Target sequence (Q8C6L5 whole entry, looked up): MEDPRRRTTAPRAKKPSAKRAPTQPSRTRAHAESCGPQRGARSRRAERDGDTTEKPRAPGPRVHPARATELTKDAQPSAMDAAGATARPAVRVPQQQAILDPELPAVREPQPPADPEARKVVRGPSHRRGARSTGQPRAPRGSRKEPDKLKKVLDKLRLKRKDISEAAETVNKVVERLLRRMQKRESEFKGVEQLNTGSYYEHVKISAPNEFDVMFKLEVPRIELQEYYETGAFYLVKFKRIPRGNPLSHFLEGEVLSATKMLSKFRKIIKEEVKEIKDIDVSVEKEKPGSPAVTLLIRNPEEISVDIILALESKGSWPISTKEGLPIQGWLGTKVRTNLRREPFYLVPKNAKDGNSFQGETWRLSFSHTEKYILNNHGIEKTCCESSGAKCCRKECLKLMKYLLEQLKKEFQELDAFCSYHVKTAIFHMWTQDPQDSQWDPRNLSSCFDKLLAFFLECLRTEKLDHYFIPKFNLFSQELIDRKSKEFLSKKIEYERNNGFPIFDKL
NPYLR7 ag: agonists of mosquito NPYLR7 receptor, primary screen, cell-based, Aedes aegypti, calcium fluorescence, mosquito biting behavior. Aedes aegypti neuropeptide Y-like receptor 7 (NPYLR7). hit rate 0.15% among 270,000. HEK293T NPYLR7/Galpha15, GCaMP6s calcium fluorescence. activation, % at 10 µM; in the data active means activation above about 40%;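 further: 0% = vehicle and 100% = reference agonist at the receptor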
hcGAS lum: Primary biochemical luminescence assay for human cyclic GMP-AMP synthase inhibitors. Q8N884. recombinant h-cGAS, ATP depletion, Kinase-Glo luminescence. inhibition, % at 12.5 µM. hit rate 0.081% among 290,000;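 further: 0% = vehicle reaction and 100% = reaction without DNA for no activity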
Active calls of the source: *; . = not tested or not shown; ! = not active in a repeat. Sampled rows, rich in hits. Any-hit rate of the full collection: about 0.3%. Unless noted, no stated cut-off is given here; in the data, active means inhibition above about 40%; inactive means the rest.

SMILES | mcGAS lum | NPYLR7 ag | hcGAS lum
O=C(O)C1Cc2c([nH]c3ccccc23)C(c2ccccc2[N+](=O)[O-])N1 (stereo unspecified) | 0.7 | -5.9 | 7.1
O=C(Nc1ccc(Cl)cn1)c1ccc(Cn2cc(Br)c([N+](=O)[O-])n2)cc1 | . | 0.6 | 2.8
CCOC(=O)C(C#N)=CNc1cnccn1 | -3.8 | 11.3 | -1.5
Cc1ccc(-c2csc(-n3[nH]c(C)c(N=Nc4ccc(C(=O)c5ccccc5)cc4)c3=O)n2)cc1 | -6.7 | 10.2 | -3.9
CCN1CCc2c(sc(NC(=O)c3ccco3)c2-c2nc3ccccc3s2)C1 | 39.2 | 9.0 | 37.8
CCN1C(=O)/C(=C/C=C2/Sc3ccccc3N2CC)SC1=Nc1ccccc1C | -2.3 | -4.2 | -2.7
CCN1CCc2c(sc(NC(=O)CS(=O)(=O)c3ccccc3)c2-c2nc3ccccc3s2)C1 | -8.1 | 22.5 | -8.7
O=C(NCC1Cc2cccc(F)c2O1)c1ccc(F)cc1 (stereo unspecified) | -4.3 | 5.0 | -1.0
CS(=O)(=O)CC(=O)N(Cc1ccccc1)CC1CCC1 | . | 14.7 | -5.7
CCC(C)NC(=O)CCn1c(=O)c2ccccc2n2c(=O)n(CC(=O)NCc3cccs3)nc12 (stereo unspecified) | . | 1.4 | -3.5
CN(C)C1(CNS(=O)(=O)c2cccc3nsnc23)CCCCC1 | -4.3 | -2.2 | -4.5
CCC(=O)Nc1sc2c(c1-c1nc3ccccc3s1)CCN(CC)C2 | 100.3* | 27.6 | 73.1*
N=C1C(c2nc3ccccc3s2)C(=O)CN1N1C(=O)c2ccccc2C1=O (stereo unspecified) | 43.4* | 3.2 | 10.5
O=c1oc2cc(O)ccc2cc1-c1nnc(-c2ccccc2)o1 | -5.7 | 34.8 | 9.4
Cc1nc(Nc2ccc(F)cc2)c2c3c(sc2n1)CCC3 | . | 3.1 | 5.9
CC(N)=C(C#N)C(=O)Cn1cc(C(F)(F)F)cc(Cl)c1=O | . | 14.2 | -3.7
CCCCCSc1n[nH]c(-c2ccc(C)cc2)n1 | . | 8.1 | -7.1
C[C@@H](NC(=O)CN1Cc2ccc(N3CCOCC3)nc2C1=O)c1ccccc1 | -6.5 | 61.2* | -4.6
CCCN(CC1CC1)c1nc(-c2ccccc2C(F)(F)F)nc2ccccc12 | 1.8 | 5.9 | -0.7
COC(=O)c1sc2nc(C)n(CC(=O)NC(C)(C)C)c(=O)c2c1C | -14.2 | -4.0 | -6.7
CN1C(=S)N(c2ccc3c(c2)CCC3)C(=O)/C1=C/c1ccc(N(C)C)cc1 | -10.3 | 4.1 | -13.1
C=CCN1C(=O)NC(c2cccc(OCc3ccccc3)c2)C2=C1CN(Cc1cccc(C(F)(F)F)c1)C2=O (stereo unspecified) | -5.5 | -13.4 | -21.6
COCCCn1c(C)cn2c3c(=O)n(Cc4ccc(Cl)cc4)c(=O)n(C)c3nc12 | . | 12.3 | -8.7
O=C1N=c2ccccc2=C1c1sc(=O)[nH]c1O | 63.3* | -8.2 | 6.1
COc1cccc2cc(CNCC3CCOC3c3cnn(C)c3)oc12 (stereo unspecified) | . | 2.0 | -10.6
SMILES | mcGAS lum | NPYLR7 ag | hcGAS lum
COc1ccccc1-c1cc(C(=O)N2CCc3ccccc3C2)nc2cc(C(C)(C)C)nn12 | 83.7* | -2.0 | 6.2
COc1ccc(-c2n[nH]c(=S)n2N=Cc2ccc(OC)c(Br)c2)cc1 | -4.6 | 5.1 | -4.8
S=c1[nH]nc(-c2cc(-c3cccs3)nc3ccccc23)o1 | . | -0.8 | 76.8*
CCOC(=O)C1CCCN(c2nc3nonc3nc2N2CCSCC2)C1 (stereo unspecified) | -3.5 | 44.8*! | -9.2
O=C(c1ccc([N+](=O)[O-])o1)N1CCC(c2cn(Cc3cccc(F)c3)c3ccccc23)CC1 | -8.2 | 30.6 | -5.3
COc1ccc(C)cc1S(=O)(=O)Nc1cccc([N+](=O)[O-])c1 | . | 3.5 | -5.1
c1ccn2c(Sc3ncnc4sc5c(c34)CCCC5)nnc2c1 | . | 3.8 | -0.3
COCCN(Cc1cc(Cl)ccc1OCc1nc(CO)cs1)C(=O)Cc1ccccc1 | -7.8 | 3.0 | -2.0
CN(C)c1ccc(/C=C2/SC(=S)N(CC(=O)O)C2=O)cc1Br | . | 124.2* | -0.5
COc1ccc(CCOc2nc(-c3ccc(F)cc3)n(-c3cccc(NC(=O)c4ccc(F)cc4)c3)n2)cc1 | -5.0 | 19.5 | -11.4
Fc1ccccc1C1NCCc2cc3c(cc21)OCCO3 (stereo unspecified) | . | 0.2 | -7.7
Cc1ccc(Nc2nc(NCCCO)nc3c2cnn3-c2ccccc2)cc1C | -5.8 | -0.3 | -4.6
CCCC(=O)N1CCN(C(=O)c2cn(CC3CCCO3)cc3c(=O)n(-c4ccccc4)nc2-3)CC1 (stereo unspecified) | -7.9 | 2.5 | -6.8
O=C(O)c1ccc(Cl)s1 | . | 2.9 | -1.4
COCCn1c(C)cn2c3c(=O)n(Cc4ccc(Cl)cc4)c(=O)n(C)c3nc12 | -7.8 | 51.8* | -6.8
COc1cc(/C=C(/C#N)c2nc3cc(Cl)ccc3s2)ccc1O | . | 102.4* | -16.1
CCN1C(=O)NC(c2ccc(C(F)(F)F)cc2)C2=C1CN(C(C(=O)Nc1ccc(C)c(C)c1)C(C)C)C2=O (stereo unspecified) | -3.7 | -0.6 | -6.6
O=[N+]([O-])c1ccccc1-n1nc2c3nonc3ccc2[n+]1[O-] | -5.7 | 0.8 | -5.2
O=S(=O)(O)c1cc(N=C=S)ccc1/C=C/c1ccc(N=C=S)cc1S(=O)(=O)O | . | 2.6 | 85.8*
CCCCCn1c(=O)c2c(nc3n2CCN3c2cc(C)cc(C)c2)n(C)c1=O | . | 139.6* | -1.6
O=C1/C(=C/c2cccc(Br)c2)Oc2c1ccc(O)c2CN1CCN(CCO)CC1 | 10.3 | 52.1* | 6.1
CCn1c(O)c(C=Nc2c(C)nn(C)c2C)c(=O)n(CC)c1=S | -7.1 | -1.6 | -5.8
O=C(O)c1ccc2c(c1)C1C=CCC1C(c1ccc(Br)cc1)N2 (stereo unspecified) | 100.3* | -7.2 | 76.7*
Cc1cccc(/C=C/C(=O)NC2CCN(C(=O)Nc3ccccc3)CC2)c1 | . | . | -12.4
COC(=O)c1ccc2c(c1C)NC(c1ccc([N+](=O)[O-])cc1)C1CC=CC21 (stereo unspecified) | -1.4 | -2.4 | -1.0
SMILES | mcGAS lum | NPYLR7 ag | hcGAS lum
Cc1cc(C(=O)NCCc2ccccc2)n2nc(C(C)(C)C)cc2n1 | -4.7 | 17.9 | -5.7
O=C(CN1C(=O)SC(=Cc2ccc(N3CCCCCC3)o2)C1=O)N1CCCCCC1 | . | 44.8* | -2.9
COCCN(Cc1ccc(C)cc1)CC(O)COCC(C)C (stereo unspecified) | 90.1* | 17.8 | 1.2
CCCc1c(C)nc2c(-c3ccc(Cl)cc3)c(C)[nH]n2c1=O | . | -16.2 | -8.3
Oc1cc2c(cc1O)C1c3ccc(O)c(O)c3OCC1(O)C2 (stereo unspecified) | 49.7* | 4.8 | -8.9
CCCCCN=C(N)NN=Cc1c[nH]c2ccc(OC)cc12 | . | 46.5* | -3.9
N#CC1C(=N)Oc2cc(O)ccc2C1c1ccc(Cl)cc1Cl (stereo unspecified) | . | 96.0* | -4.6
COc1cc(/C=C2\C(=N)N3N=CSC3=NC2=O)ccc1OC(=O)c1cccc(C)c1 | . | 4.3 | -3.5
Cc1ccccc1-c1noc(CCC(=O)NC(C)c2ccccc2-n2cccn2)n1 (stereo unspecified) | . | . | -4.5
CC1CC(C)CN(C(=O)Cn2cc(C(F)(F)F)cc(Cl)c2=O)C1 (stereo unspecified) | -9.3 | 0.6 | -10.6
Cc1ccc(-n2[nH]c(C(=O)Nc3ccnc4ccnn34)cc2=O)cc1 | -7.2 | -0.5 | 68.0*
O=C1SC(Nc2ccc(Br)cc2)C(=O)N1CCN1C(=O)c2ccccc2C1=O (stereo unspecified) | -4.5 | 10.9 | -8.1
CN(Cc1ccco1)C(=O)NCCCOc1ccc(F)cc1 | -15.1 | 5.3 | -7.8
